PubChem BioAssay (NCI)
About 79,000 compounds went through this panel and 15% of them were active in at least one assay; those are over-represented in the sample as a whole. Unmarked numbers belong to inactive results. The source made the active and inactive calls. No stated cut-off is given here; in the data, active means growth inhibition above about 70%; inactive means the rest.

Key:
[1] = NCI Yeast Anticancer Drug Screen. Data for the rad50 strain (AID 155);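 further: 0% = growth of vehicle-only cultures of the same strain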; conditions: S. cerevisiae rad50 strain growth inhibition; at 50.0 µM; active compounds read high
Method in brief: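 Genetically altered yeast (DNA repair pathway); compound treatment; growth inhibition vs vehicle ctrl.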

[2] = NCI Yeast Anticancer Drug Screen. Data for the mec2-1 strain (AID 157); conditions: S. cerevisiae mec2-1 strain, at 50.0 µM, active compounds read high
Method in brief: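 Growth inhibition is read against vehicle-treated controls after compound exposure of the mec2-1 yeast strain, which is defective in DNA damage repair or cell cycle control.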

[3] = NCI Yeast Anticancer Drug Screen. Data for the sgs1 mgt1 strain (AID 161);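 further: 0% = growth of cultures given vehicle only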; conditions: S. cerevisiae sgs1 mgt1 strain, at 50.0 µM, active compounds read high
Method in brief: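 This yeast growth screen uses a strain with defined DNA-repair lesions; compound-treated growth is compared with vehicle-treated growth.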

[4] = NCI Yeast Anticancer Drug Screen. Data for the cln2 rad14 strain (AID 165);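 further: 0% = growth equal to vehicle treated cultures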; conditions: S. cerevisiae cln2 rad14 strain, at 50.0 µM, active compounds read high
Method in brief: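 Growth inhibition, relative to vehicle-treated controls, is the read-out. The test organism is a yeast strain with defined genetic alterations, cln2 rad14.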

[5] = NCI Yeast Anticancer Drug Screen. Data for the bub3 strain (AID 167); conditions: S. cerevisiae bub3 mutant strain, at 50.0 µM, active compounds read high
Method in brief: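 Yeast carrying a defined mutation is treated with each compound, and growth is compared with that of vehicle-exposed cells to give inhibition.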

[6] = NCI Yeast Anticancer Drug Screen. Data for the mlh1 rad18 strain (AID 175); conditions: S. cerevisiae mlh1 rad18 strain growth inhibition; at 50.0 µM; active compounds read high
Method in brief: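 Cells of a genetically altered yeast strain, deficient in DNA damage repair, were treated with compound. Their growth was then compared with that of vehicle-treated cultures to give inhibition.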

Row | SMILES | growth inhibition [1] | growth inhibition [2] | growth inhibition [3] | growth inhibition [4] | growth inhibition [5] | growth inhibition [6]
1 | O=C1CN(c2cccc(C(F)(F)F)c2)C(=O)CN1/N=C/c1ccc(O)c(O)c1 | 3.4% | -0.1% | -5.3% | -2.3% | 2.4% | 27.6%
2 | Cc1cc2c(cc1C)[n+](=O)c(C(=O)/C=C/c1ccc3c(c1)OCO3)c(C)n2[O-] | 5.85% | 13.4% | 10.1% | 28.8% | 1.35% | 0.15%
3 | Cn1c(=O)c2[nH]c(C3CCCCCC3)nc2n(C)c1=O | 13.6% | -9.7% | -9.4% | -4.1% | 7.25% | -1.8%
4 | Cc1cc(S(=O)(=O)Nc2cc(N)[nH]n2)c(SCc2nc(N)nc(N(C)C)n2)cc1Cl | 11.2% | 8.7% | -0.1% | 2.7% | 6.6% | 8.05%
5 | COc1cccc(N2C(Cl)C(=O)C2c2c[nH]c3ccccc23)c1 (configuration not stated) | -31.4% | -37.2% | -47.6% | -23.1% | -28.9% | -47%
6 | COC1OC(COS(=O)(=O)c2ccc(C)cc2)C2OC(C)(C)OC2C1OS(=O)(=O)c1ccc(C)cc1 (configuration not stated) | 54.9% | 16.8% | -4.4% | 84.2% (active) | 3.85% | 7.1%
7 | C/C(=C/CCl)[N+](=O)[O-] | 36.4% | -10.4% | -4.95% | -7.35% | -8.95% | 14.1%
8 | O=C(O)c1ccncc1S(=O)(=O)O | -20.6% | -36.2% | -24.3% | -8.4% | -23.5% | -9.9%
9 | O=C(CCCCl)c1ccccc1 | 0.75% | -4% | -18.1% | 2.35% | -7.1% | -2.6%
10 | CC(=O)/C(=N\N=C(N)N)c1ccccc1 | -25.4% | -28.8% | -19.6% | 19.8% | 18.1% | 4.5%
11 | CCOC(OCC)C(C)(C)OC=O | -9.2% | -20.8% | -7.7% | 24.2% | 10.6% | 6.6%
12 | C[C@H]1C[C@](C)(CO)Oc2oc3ccccc3c(=O)c21 | 4.5% | 10.3% | 17.4% | 4.75% | 7.2% | 13.1%
13 | Cn1c(=O)c(CC(O)C(Cl)(Cl)Cl)nc2ccccc21 (configuration not stated) | 20.6% | 23.6% | 3.4% | 3.75% | 18.9% | 31.7%
14 | CCOC(=O)C(C)(C)O | 18.8% | 14% | 1.05% | -35.9% | 9.05% | 19.2%
15 | Cc1ccc(S(=O)(=O)OC2CCC3(C)C(=CCC4C3CCC3(C)C(C(C)CCCC(C)C)CCC43)C2)cc1 (configuration not stated) | 51.8% | 26.8% | 49.8% | 10.8% | 2.5% | 37.5%
16 | CC(=O)CCCS(=O)(=O)c1ccccc1 | -1.5% | 14.9% | 0.9% | -12.7% | -3.8% | 5.2%
17 | CC1=C(C)CN(CCC(=O)O)C(C(N)=O)C1 (configuration not stated) | -11.9% | -2.3% | -3.8% | 17.5% | 18.5% | -10.1%
18 | NC(=O)c1cc[cH-]c1.[Fe+2].c1cc[cH-]c1 | -10.1% | 9% | -4.75% | -2.05% | 5.35% | 12.9%
19 | O=C(O)C(Oc1ccccc1)Oc1ccccc1 | -24.7% | -13.2% | -11.8% | 5.85% | 6.6% | -4.95%
20 | CC(C)(C)c1ccc(OCC(=O)O)cc1 | -17.3% | -12% | -7.2% | -17.4% | -8.4% | -6.6%
21 | O=C(O)c1c(O)c(O)cc2ccccc12 | 24.1% | -17.8% | -13.4% | -51.5% | 25.6% | 23.4%

Row | SMILES | growth inhibition [1] | growth inhibition [2] | growth inhibition [3] | growth inhibition [4] | growth inhibition [5] | growth inhibition [6]
22 | CC1=CC(O)C(C(O)(C(F)(F)F)C(F)(F)F)C(C)(C)C1 (configuration not stated) | -26.8% | -41.2% | -9.95% | -4.6% | 0.15% | -1.25%
23 | CCCCCCC(c1ccc(N(C)C)cc1)c1ccc(N(C)C)cc1 | -6.95% | 15.7% | -4.45% | 13.1% | 24.9% | 29.9%
24 | O=C1C(Cc2ccccc2)CCCC1Cc1ccccc1 (configuration not stated) | -5.25% | 17.3% | -8.05% | -21.5% | -6.4% | 3.35%
25 | CCN(CC)Cc1cc(N=Nc2ccc(-c3ccc(N)c(OC)c3)cc2OC)c2ccccc2c1O | 18.7% | 4.35% | 18.6% | 19.8% | -4.8% | 27.4%
26 | COc1cc(C2c3c(cc(OC)c(O)c3OC)C=C(C(=O)O)C2CO)cc(OC)c1O (configuration not stated) | 9.05% | 5.35% | -2.95% | 24.3% | -2.1% | 14.3%
27 | C/C(=N/S(=O)(=O)c1ccc(C)c(C)c1)OC(C)C | 2.6% | 6.9% | 7.95% | -55.1% | 13.1% | -1.2%
28 | CC1=CC(=O)C2CC1C2(C)C (configuration not stated) | 6.55% | -0.5% | 0.5% | 4.75% | 4.6% | -5.2%
29 | Cc1cccc(C)c1NC(=O)Nc1ccc(C(=O)O)cc1 | -8.6% | 31.7% | 2.5% | -15.8% | 22.6% | 11.4%
30 | CC(=O)OCc1ccc(C)cc1 | -9.05% | 6.6% | -12.7% | -32.8% | -14.9% | 0.3%
31 | O=C(O)CCC(=O)CC1CCCCC1 | 36.3% | 15.9% | 10.2% | 39.1% | -8.45% | 28.2%
32 | O=c1[nH]c(=O)n(C2OC(CF)C(O)C2O)cc1N1CCOCC1 (configuration not stated) | 16.9% | 18% | 18% | 17.7% | 19.5% | 33%
33 | CCCCCCCCCCCCC1CC(=O)OC1=O (configuration not stated) | 3.65% | -15.4% | 13% | 18.1% | 32.5% | -8.85%
34 | CC(=O)OC1CC(n2cc(C)c(=O)[nH]c2=O)OC1COP(=O)(N1CC1)N1CC1 (configuration not stated) | -9.25% | -1.25% | -2.8% | -6.1% | -22.6% | -3.95%
35 | O=C1CCC2(O1)c1ccc(O)cc1Oc1cc(O)ccc12 | 1.05% | -24.1% | -17.4% | -3.9% | 7.6% | -7.3%
36 | CC(C)CCCC(C)C1CCC2(C)C3=C(CCC12C)C1(C)Cc2cnn(-c4ccccc4)c2C(C)(C)C1CC3 (configuration not stated) | -6.4% | -6.05% | -6.65% | -12.8% | -2.85% | -17.4%
37 | CC(O)CN1CCN(CCN(CC(C)O)CC(C)O)CC1 (configuration not stated) | -16.1% | -24.2% | -3.7% | -2% | -9.4% | -19.6%
38 | CCN(C(=S)Nc1cccc(OC)c1)c1ccccc1 | -17.2% | -36.9% | 18% | -1.45% | -17.1% | -6.8%
39 | CCCCCCCCCCCCCCCCCC(=O)Oc1c(C(C)CC)cc([N+](=O)[O-])cc1[N+](=O)[O-] (configuration not stated) | 13.2% | 25% | 46.2% | 2.85% | 10.1% | 53.9%
40 | CN(C)c1nc(=O)c2c(ccc3ccccc32)o1 | 26.2% | 24.3% | 7.6% | 14.7% | 0.55% | -3.7%
41 | O=C(O)C(O)c1c[nH]c2ccccc12 (configuration not stated) | -4.85% | -2.3% | -26.6% | -1.25% | -11.4% | -29.3%
42 | C[N+](C)(Cc1ccccc1)c1ccccc1 | -3.7% | -6% | -0.15% | -34.9% | 4.1% | -11.2%
